Measured values from PubChem BioAssay (NCI).
This is part of a sample that, as a whole, favours compounds with a hit. Of some 83,000 tested, about 20% had one in any assay.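 Percent growth is the endpoint: 0 to 100 indicates growth inhibition (40 means 60% inhibition), 0 means no net growth, and negative values indicate cell death.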 Values without a mark were called inactive. Calls of active or inactive are those of the source. How the source made its calls: active means growth percent below 10; inactive means the rest.

Columns and labels:
Experiment in all cases: NCI-60 one-dose screen, 48 h (100 = growth as untreated, 0 = no growth, -100 = all killed)
Details in all cases: 10 µM unless noted
SR leukemia = tested on: SR leukemia
RPMI-8226 leukemia = tested on: RPMI-8226 leukemia
OVCAR-5 ovarian = tested on: OVCAR-5 ovarian
OVCAR-4 ovarian = tested on: OVCAR-4 ovarian
SK-OV-3 ovarian = tested on: SK-OV-3 ovarian
IGROV1 ovarian = tested on: IGROV1 ovarian
OVCAR-3 ovarian = tested on: OVCAR-3 ovarian
HS 578T breast = tested on: HS 578T breast
NCI/ADR-RES ovarian = tested on: NCI/ADR-RES ovarian
T-47D breast = tested on: T-47D breast
BT-549 breast = tested on: BT-549 breast
MDA-MB-435 melanoma = tested on: MDA-MB-435 melanoma
SW-620 colon = tested on: SW-620 colon
MCF7 breast = tested on: MCF7 breast
HCT-116 colon = tested on: HCT-116 colon
KM12 colon = tested on: KM12 colon
HCC-2998 colon = tested on: HCC-2998 colon
OVCAR-8 ovarian = tested on: OVCAR-8 ovarian

SMILES	growth (SR leukemia)	growth (RPMI-8226 leukemia)	growth (OVCAR-5 ovarian)	growth (OVCAR-4 ovarian)	growth (SK-OV-3 ovarian)	growth (IGROV1 ovarian)	growth (OVCAR-3 ovarian)	growth (HS 578T breast)	growth (NCI/ADR-RES ovarian)	growth (T-47D breast)	growth (BT-549 breast)	growth (MDA-MB-435 melanoma)	growth (SW-620 colon)	growth (MCF7 breast)	growth (HCT-116 colon)	growth (KM12 colon)	growth (HCC-2998 colon)	growth (OVCAR-8 ovarian)
O=C(O)C(O)C(O)C(=O)O.[NH-]C1CCCCC1[NH-].[Pt+2] (centres undefined)	117%	110%	108%	106%	105%	106%	107%	109%	107%	105%	108%	104%	95%	91.9%	95.1%	96.4%		
CC1=C(C)C(=O)OC([C@](C)(O)[C@]2(O)CC[C@@]3(O)[C@@H]4C[C@H]5O[C@]56CC=CC(=O)[C@]6(C)[C@H]4CC[C@]23COC(=O)c2ccc(C)o2)C1 (some centres undefined)	2.88% (active)	-17.3% (active)	-69.8% (active)	-32.9% (active)	-51.7% (active)	-54.4% (active)	-96.2% (active)	3.52% (active)		-57.1% (active)	-49.3% (active)	-76.9% (active)	-55.6% (active)	-66.2% (active)	-43.5% (active)	-69% (active)	-73.7% (active)	
CC(C)(C)n1cc(-c2ccnc(NCCNS(=O)(=O)c3ccccc3)c2)c(-c2cccc(O)c2)n1	27.3%	22.2%	78.4%	60.6%	88.4%	76%	74.4%	62.4%	74.8%	24.3%	26.4%	68.3%	16.2%	36.5%	47.2%	42.8%	47.5%	
CNC(=S)N/N=C/CSC/C=N/NC(=S)NC	6.29% (active)	63.7%	89.8%	76.1%	80.5%	9.24% (active)	32.3%	107%	97.9%	33.2%	96.8%	81.7%	64.5%		63.3%	75.9%	97.6%	
O=C1Nc2ccccc2C12CC(c1ccc(Cl)cc1)=NN2 (centres undefined)	86.2%	77.8%	95.8%	98.6%	107%	101%	116%	107%	108%	91.1%	98.5%	98.8%	106%	91.4%	95.3%	110%	108%	
COc1ccc(CCN2CCCn3c2nc2ccccc2c3=O)cc1	24.8%	29.9%	41.6%	41.9%	53.7%	40.3%	-4.64% (active)	38.9%		80.8%	29.5%	-15.2% (active)	27%	16.8%	14.3%	14.7%	8.36% (active)	
CN1CCN(Cc2ccc(NC(=O)c3[nH]ncc3Nc3ccnc4ccsc34)cc2)CC1	-12.5% (active)	19.2%	18.1%	12.5%	34.7%	24.2%	22.6%	54.6%	93.5%	65.8%	63.1%	61.7%	20.6%	12.9%	10.1%	12.3%	33%	
COc1ccc(/C=C/C(=O)c2ccc(NC(=O)c3cc4cc5ccccc5nc4s3)cc2)cc1OC	98.6%		96.8%	97.1%	106%	81.8%	95.5%	107%	105%	87.7%	104%	102%	105%	80.3%	91.6%	76.3%	104%	111%
COc1ccc(C(=O)COc2ccc(/C=C3\Oc4ccc(Cl)cc4C3=O)cc2)cc1	-22.4% (active)		103%	86.3%	98.7%	32.9%	113%	91.8%		78.2%	98.1%	106%	83.6%	47.1%	23.6%	98.8%	111%	76.6%
Cc1ccc(N)cc1F	121%		109%	113%	102%	104%	102%	86.4%	94.2%	184%	116%	100%	107%	94.2%	86.8%	99.7%		96.4%
CCOC(=O)CC(C)=N	120%		107%	100%	111%	132%	112%	107%	112%	109%	103%	113%	101%	95.6%	102%	120%	117%	108%
O=C(/C=C/c1ccc(Cl)cc1)c1ccc(O)c(CN2CCN(c3cc4c(cc3F)c(=O)c(C(=O)O)cn4C3CC3)CC2)c1		16.5%	77.5%	89.2%	73.8%	51.6%	73.9%	47%	65.7%	53.4%	46.3%	52%	47.8%	45.6%	12.6%	59.3%	59.4%	27.4%
COC(=O)[C@H](C(C)C)n1c(=O)c2cc(OC)c(OC)cc2c2cnc3[nH]ccc3c21		55%	39.9%	85%	26.5%	3.08% (active)	48.8%	12.6%	56.4%	14.8%	21.2%	75.1%	61.8%	26.2%	41.4%	18.4%	62%	65.1%
O=[N+]([O-])c1c(F)cccc1Nc1cccc(F)c1	102%		97.3%	95.9%	114%	117%	109%	102%	110%	108%	118%	105%	108%	90.3%	99.5%	115%	102%	102%
O=C1Nc2ccc(Br)cc2C12CC(c1ccccc1)=NN2 (centres undefined)	12.5%		82%	67.5%	48.4%	52.6%	24.1%	47%	40.8%	71.6%	47.8%	-21.1% (active)	18.6%	18.3%	22.9%	30.6%	75.2%	61%
CCN(CC)CC(O)c1cc(-c2ccc(Cl)cc2)nc2c(C)c(Cl)ccc12 (centres undefined)	-79.5% (active)		-97.3% (active)	-26% (active)	29.2%	-84.7% (active)	-100% (active)	-62.4% (active)	-84.7% (active)	-89.2% (active)	-36.1% (active)	-90% (active)	-85.8% (active)	-92% (active)	-100% (active)	-100% (active)	-97.4% (active)	-82.7% (active)
CCOC(=O)C(=Cc1ccccc1F)C(=O)OCC		93.1%	106%	97%	106%	95.2%	95.2%	104%	100%	67.4%	87.4%	84.6%	107%	58.6%	75.1%	84.7%	110%	105%
COc1cc2c(c(OC)c1OC)-c1ccc(N=NC(N)=S)c(=O)cc1[C@@H](NC(C)=O)CC2	15%		48.5%	33.5%	12.1%	5.37% (active)	-52.2% (active)	24.2%	82.1%	62.2%	-37.5% (active)	0.0927% (active)	17.3%	8.57% (active)	-28.4% (active)	-31.1% (active)		1.13% (active)
